Screening data: PubChem, National Center for Advancing Translational Sciences (NCATS)
ELG1 DNA repair: qHTS screen for small molecules that inhibit ELG1-dependent DNA repair in human embryonic kidney (HEK293T) cells expressing luciferase-tagged ELG1; HEK293T ELG1-luciferase reporter, luminescence, 16 h; DNA damage induced by 5-fluorouridine; Potency, µM (doses to about 46.1 µM), for inactives: at the highest dose activity change, negative = inhibition, actives largely listed as inhibitors; hit rate 2.3% among 330,000; note: % is set by controls: 0 for no effect and ±100 for the full control effect; nearly all actives have a fitted effect of over 55% in size
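5-Fluorouridine DNA damage + compound/DMSO, 2,000 cells/well, 16 h, 37 °C/5% CO2. ONE-Glo, 30 min RT, luminescence. Readout = decrease in reporter signal.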
NPC1 promoter act: qHTS Assay for NPC1 Promoter Activators; Huh7 NPC1 promoter luciferase reporter, 24 h; Potency, µM (highest dose often 9.22 µM), inactives show at the top dose activation, usual class: activators; hit rate 2.4% among 320,000; AID 485313, 2010; note: % of control where 0% means no effect; nearly all actives have a fitted effect of over 60% in size
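In 1536-well qHTS, Huh7 cells harboring an NPC1 promoter–luciferase construct received compound for 24 h; activation was quantified by luminescence following luciferase reagent addition.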
FLuc counter: qHTS profiling assay for firefly luciferase inhibitor/activator using purifed enzyme and Km concentrations of substrates (counterscreen for miR-21 project); hit rate 6.9% among 360,000; Potency, µM (highest dose often 57.5 µM), inactives show top-dose activity change, negative = inhibition, hits mostly inhibitors; AID 588342, 2011; purified FLuc, Km substrates, luminescence inhibition;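 note: plate controls were vehicle for no effect and reference inhibitor for full effect; nearly all actives have a fitted effect of over 55% in size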
Target sequence (P08659 whole entry, looked up): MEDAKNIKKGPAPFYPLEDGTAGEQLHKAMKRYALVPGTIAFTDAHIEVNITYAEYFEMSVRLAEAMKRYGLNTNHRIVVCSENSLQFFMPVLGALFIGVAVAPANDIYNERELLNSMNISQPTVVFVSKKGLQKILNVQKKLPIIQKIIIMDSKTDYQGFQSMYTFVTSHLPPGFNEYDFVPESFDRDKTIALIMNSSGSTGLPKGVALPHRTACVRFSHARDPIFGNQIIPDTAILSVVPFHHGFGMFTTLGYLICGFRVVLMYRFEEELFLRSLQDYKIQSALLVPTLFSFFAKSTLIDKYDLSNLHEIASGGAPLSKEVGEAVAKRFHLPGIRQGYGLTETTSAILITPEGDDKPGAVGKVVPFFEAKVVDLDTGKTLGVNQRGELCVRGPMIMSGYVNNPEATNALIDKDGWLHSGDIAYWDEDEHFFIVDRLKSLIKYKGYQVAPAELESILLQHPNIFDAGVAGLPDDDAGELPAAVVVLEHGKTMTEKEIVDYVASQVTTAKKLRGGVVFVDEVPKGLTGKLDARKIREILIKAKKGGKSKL
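Purified P. pyralis luciferase (10nM final) with 10uM D-luciferin and 10uM ATP (Km levels) in 50mM Tris acetate pH 7.5, 10mM Mg acetate, 0.01% Tween-20, 0.05% BSA; qHTS 6-point titration, ~60 µM downward; luminescence read.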
Rab9 prom act: qHTS Assay for Rab9 Promoter Activators; hit rate 2.8% among 320,000; AID 485297, 2010; Potency, µM (top dose mostly 9.22 µM), for the others: at the top dose activation, negative = inhibition, hits mostly activators; Huh7 Rab9 promoter-luciferase reporter, luminescence, 24 h; note: % of control where 0% means no effect; nearly all actives have a fitted effect of over 60% in size
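Cell-based reporter: Huh7 stable for Rab9 promoter-driven luciferase, plated in reduced-serum medium with 10% FBS at 1500 cells/well, compound-treated 24 h at 37 °C, luminescence read after 10 min reagent.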
ELG1 genotox: qHTS screen for small molecules that induce genotoxicity in human embryonic kidney (HEK293T) cells expressing luciferase-tagged ELG1 | Potency, µM (highest dose often 46 µM), for inactives: top-dose activity change, positive = activation, usual class: activators | hit rate 1.3% among 330,000 | AID 504466, 2011 | HEK293T ELG1-luciferase reporter, luminescence, 16 h; note: % of control where 0% means no effect; nearly all actives have a fitted effect of over 60% in size
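Step 1: seed 2,000 HEK293T ELG1-luciferase cells per well. Step 2: add compound or DMSO, incubate 16 hr at 37 °C. Step 3: ONE-Glo, 30 min at room temperature, read luminescence.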
SMN2 splice enh: qHTS Assay for Enhancers of SMN2 Splice Variant Expression | Potency, µM (highest dose often 46.1 µM), without a hit: top-dose activity change, positive = activation, actives largely listed as activators | HEK293 SMN2-luciferase splicing reporter, luminescence, 30-36 h | hit rate 2.8% among 210,000; note: % of control where 0% means no effect; nearly all actives have a fitted effect of over 55% in size
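HEK293 cells carry an SMN2 minigene-luciferase reporter in which exon 7 inclusion puts luciferase in frame. Cells were seeded at 2000 cells/well, attached for 10-12 hours, then exposed to compounds for 30-36 hours at 37C before ONE-Glo luminescence.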
Numbers without * were called inactive; u = inconclusive; x = no result shown; [ ] = another dose, or the depositor's remark. This is a sample that favours compounds with a hit; in the whole collection about 9.2% have one here. Calls come from the whole dose curve; as a rule, active = well fitted curve in the direction sought with a large enough effect; inconclusive = small, poorly fitted or top-dose-only effect, or another doubt; inactive = no such curve, though single readings can be large; an effect the other way counts as inactive or inconclusive. Potency is the fitted concentration of half-maximal effect.

SMILES	ELG1 DNA repair	NPC1 promoter act	FLuc counter	Rab9 prom act	ELG1 genotox	SMN2 splice enh
CC(C)OC(=O)n1c(=S)oc2ccccc21	u	11.5%	-7.7%	-0.1%	10.5%	-29.2%
O=C(Cn1c(=O)n(Cc2ccco2)c(=O)c2ccc(C(=O)NC3CCCC3)cc21)Nc1ccc(F)cc1	x	x	-2.2%	x	x	10.5%
CC(=O)Nc1nn(C)c2nc3ccc(C)cc3cc12	9.7%	-0.4%	-17.2%	-0.4%	0.5%	x
CC1=NN(C(N)=S)C(=O)C1N=Nc1ccc(C)cc1C (stereo not drawn)	u	u	4.78µM*	u	11.2µM*	14.1µM*
CN(C)c1ccc(C(=O)c2ccc(N(C)C)c3ccccc23)cc1	u	-7.0%	15.1µM*	-18.6%	u	u
CCCC(=O)N1CCN(c2ccc(NC(=O)c3ccc([N+](=O)[O-])o3)cc2Cl)CC1	u	-16.5%	3.9%	-2.9%	-10.0%	-47.8%
Cc1cc(C)c(NC(=O)c2nc3ccccc3nc2N2CCCCC2)c(C)c1	x	x	-0.3%	x	x	x
COc1cccc(CNC(=O)CSc2nc3ccccc3nc2Cc2ccccc2)c1	x	x	-1.2%	x	x	x
COc1ccc(CCNc2nc3cc(OC)c(OC)cc3c3nc(-c4cccnc4)nn23)cc1OC	x	x	-0.8%	x	x	2.4%
Cc1ccc(-c2nn(-c3ccccc3)cc2CN(Cc2ccccc2)C(=O)c2ccco2)o1	18.4µM*	-0.2%	-2.5%	1.8%	-38.3%	-35.8%
Cn1c(=O)c2c(nc(NCc3cccnc3)n2Cc2ccc(Cl)cc2)n(C)c1=O	20.6µM*	-1.5%	4.6%	-2.2%	-1.2%	-14.1%
Cc1cc(CNC(=O)c2cc(COc3ccc(F)c(F)c3)on2)nn1C	u	2.82µM*	u	1.26µM*	u	x
CN(C)c1ccc(C2NC(=O)c3ccccc3N2)cc1 (stereo not drawn)	u	10.7%	9.53µM*	16.8%	u	x
COc1ccc(CCNC(=O)c2ccc(Cn3c(=O)c4cccn4c4cccnc43)cc2)cc1OC	x	x	-7.3%	x	x	x
Cc1sc2c(c1C)c(=O)n(-c1cccc(C(F)(F)F)c1)c(=O)n2Cc1ccc(F)cc1	x	x	-3.2%	x	x	1.3%
O=C(O)c1cc(N/N=C/c2ccc(OCc3ccccc3)cc2)ccc1Cl	u	2.51µM*	6.75µM*	0.562µM*	u	11.2µM*
CCOc1c(Cl)cc(CNc2ccc3[nH]c(=O)[nH]c3c2)cc1OC	x	x	-0.8%	x	x	-23.7%
Cc1ccc(Nc2nnc(SCC(=O)Nc3cccnc3Cl)s2)cc1C	-2.9%	-3.8%	1.07µM*	-8.5%	6.0%	18.2%
CN(C)S(=O)(=O)c1cccc(NC(=S)N/N=C/c2cc(Br)ccc2O)c1	2.91µM*	-19.8%	19µM*	-37.8%	7.7%	x
O=C(NCc1ccc(Cl)cc1)c1cccc(S(=O)(=O)N2CCCC2)c1	u	-5.5%	2.3%	-1.9%	-2.1%	x
O=c1cc(-c2ccccc2Cl)oc2c([N+](=O)[O-])c(O)cc(O)c12	3.66µM*	15.4%	-18.8%	-4.1%	-15.9%	29.4%
CC(C)NC(=O)c1sc2ncccc2c1-n1cccc1	x	x	5.1%	x	x	x
COc1ccc(C(CNC(=O)c2cccc(NC(=O)c3cccs3)c2)N2CCCC2)cc1 (stereo not drawn)	-17.5%	6.9%	u	-0.8%	-0.5%	x
O=C1C2C(C(=O)N1c1ccc3c(c1)OCO3)C1C=CC2C12CC2 (stereo not drawn)	u	-2.2%	16.9µM*	3.1%	0.4%	-5.0%
Cc1cc(C)n(CC(C)NC(=O)c2cc(COc3ccc(F)c(F)c3)on2)n1 (stereo not drawn)	u	u	u	25.6%	13.5%	x
Cn1cccc1C(=O)N1CCC2(CCN(C(=O)Nc3cccc(C#N)c3)CC2)CC1	x	x	x	x	x	-35.4%
